ERG-DNA inh = qHTS for Small Molecule Inhibitors of the ERG Ets/DNA interaction | Transcriptional regulator ERG (Homo sapiens), P11308 | fluorescence polarization, His-ERG Ets domain / labelled DNA | Potency, µM (highest dose often 76.9 µM), hits mostly inhibitors | 370,000 tested, 0.028% active | AID 624246, 2012; active means well fitted inhibition curve with a large enough effect in the polarisation, with a control signal flat; inconclusive means small, poorly fitted or top-dose-only effect, or effect the other way, or a change in a side signal; inactive means no such curve, though single readings can be large or run the other way; the % refers to the polarisation;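 further: polarization taken with two DNA probes labelled with fluorescein and Texas red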
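His-tagged ERG Ets domain (1 uM in the protein solution; 300mM KCl, 50mM Tris-HCl, 1mM EDTA, 1mM DTT, pH 7.5) received compound, then a probe mix of 5 nM fluorescein-DNA and 100nM Texas-615-DNA. Fluorescence polarization was read for both dyes.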
RECQ1 inh = qHTS Assay for Inhibitors of RecQ-Like Dna Helicase 1 (RECQ1); ATP-dependent DNA helicase Q1 (Homo sapiens), P46063; RECQ1 DNA unwinding, red fluorescence kinetic read; Potency, µM (titrated, usually from 57.3 µM), hits mostly inhibitors; 240,000 tested, 0.54% active; AID 2549, 2010; further: nearly all actives have a fitted effect of over 30% in size
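RECQ1T1 50 nM; forked duplex (20 bp + 30-nt ss tails) 200 nM, ATP 2 mM final; pH 8.0, 2 mM MgCl2, 2.5 ug/ml poly(dI-dC); 15 min compound preincubation; discontinuous kinetic read over 2 h at RT.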
BLM helicase inh = qHTS Assay for Inhibitors of Bloom's syndrome helicase (BLM); 350,000 tested, 0.2% active; Potency, µM (highest dose often 56.1 µM), usual class: inhibitors; RecQ-like DNA helicase BLM (Homo sapiens), P54132; recombinant BLM DNA unwinding, fluorescence dequenching; AID 2528, 2010; further: nearly all actives have a fitted effect of over 35% in size
TRb-SRC2 inh = qHTS for Inhibitors of the Interaction of Thyroid Hormone Receptor and Steroid Receptor Coregulator 2. Thyroid hormone receptor beta (Homo sapiens), P10828. TRbeta-SRC2 peptide binding, fluorescence polarization; receptor liganded with 1 µM T3. 280,000 tested, 0.065% active. Potency, µM (series often up to 106 µM), hits mostly inhibitors; further: nearly all actives have a fitted effect of over 50% in size
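Human TRb LBD (0.6 uM) plus Texas Red-labeled SRC2 peptide (20 nM), 1uM T3, 5% DMSO, 5 hr at ambient temperature. Decreased polarization (555/632 nm) flags inhibition; data normalized to free and bound peptide controls.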
TR SRC2 fluor cs = Total Fluorescence Counterscreen for Inhibitors of the Interaction of Thyroid Hormone Receptor and Steroid Receptor Coregulator 2; AID 1479, 2009; TRb/SRC2 Texas Red total fluorescence interference; 280,000 tested, 0.29% active; Potency, µM (doses to about 106 µM); active means well fitted curve in either direction with a large enough effect; inconclusive means small, poorly fitted or top-dose-only effect
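Human TRβ ligand-binding domain (0.6 uM) and Texas Red SRC2 peptide (20 nM) in Tris buffer with 1 uM T3 and 5% DMSO were incubated with pinned compound for 5 hr at ambient temperature. Total fluorescence was computed as S + 2P (555/632 nm).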
RGS12 GoLoco inh = qHTS Assay for Inhibitors of RGS12 GoLoco Motif Activity (Red Fluorophore) | Guanine nucleotide-binding protein G(i) subunit alpha-1 (Homo sapiens), P63096 | Gai1:RGS12 GoLoco peptide FP, rhodamine, 10 min | Potency, µM (titrated, usually from 61.6 µM), most hits filed as inhibitors | 230,000 tested, 0.44% active; active means well fitted inhibition curve with a large enough effect, not every such curve was filed as active; inactive means no such curve, though single readings can be large or run the other way; further: nearly all actives have a fitted effect of over 30% in size
Target sequence (P63096 whole entry, looked up): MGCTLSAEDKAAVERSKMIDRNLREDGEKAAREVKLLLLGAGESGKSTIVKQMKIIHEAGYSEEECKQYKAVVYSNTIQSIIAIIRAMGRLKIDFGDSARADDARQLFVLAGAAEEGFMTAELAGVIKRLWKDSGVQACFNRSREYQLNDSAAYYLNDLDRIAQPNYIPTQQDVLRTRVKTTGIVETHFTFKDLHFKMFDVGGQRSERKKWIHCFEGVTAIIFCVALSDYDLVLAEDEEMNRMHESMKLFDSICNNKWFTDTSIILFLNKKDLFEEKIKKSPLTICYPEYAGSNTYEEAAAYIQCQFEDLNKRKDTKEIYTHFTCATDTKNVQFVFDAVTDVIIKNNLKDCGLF
A number is an active result; - = inactive; ? = inconclusive; . = no result given; ! = not active in a repeat; [ ] = dose if it differs, or a comment. In the library only some 0.71% were active in any assay of this set; here they are far more common. Unless noted, the call rests on the fitted dose curve; in most records, active means well fitted curve in the direction sought with a large enough effect; inconclusive means small, poorly fitted or top-dose-only effect, or another doubt; inactive means no such curve, though single readings can be large; an effect the other way counts as inactive or inconclusive.

SMILES | ERG-DNA inh | RECQ1 inh | BLM helicase inh | TRb-SRC2 inh | TR SRC2 fluor cs | RGS12 GoLoco inh
CCCNC(=O)c1ccc2nc(-c3ccccc3)c(-c3ccccc3)nc2c1 | - | - | - | - | - | -
Cc1cc(O)c(C=O)c2c1C(=O)Oc1c(COC(=O)/C=C/C(=O)O)c(O)c(C(=O)O)c(C)c1O2 | . | 4µM | - | ? | 7.1µM[quencher] | -
CCOc1ccc(/C=C2/SC(=S)N(C(C(=O)O)c3ccccc3)C2=O)cc1OCC (configuration not stated) | - | 22µM | - | - | - | -
COc1cccc(/C=N/N2C(=O)C3C4c5ccccc5C(c5ccccc54)C3C2=O)c1OC (configuration not stated) | . | - | - | - | - | -
N/N=C1/c2ccccc2N[C@H]1OC(=O)Nc1ccccc1 | . | . | . | . | . | -[14.2 µM]
COc1cc(OC)c(-c2c3cc(O)c(=O)cc-3oc3cc(O)c(O)cc23)cc1OC | - | 10µM | - | ? | 40µM[fluorescent] | -
c1ccc2c(NC3CCNCC3)nc(-c3ccoc3)nc2c1 | . | - | - | . | . | -
C[C@@H](C(=O)Nc1ccc2ccccc2c1)[C@H]1C[C@]1(C)[C@H](NC(=O)c1ccccc1)c1ccccc1 | . | - | - | - | - | -
O=C1c2ccccc2C(=O)c2c(O)ccc(O)c21 | . | - | - | - | - | 28µM
COCCNc1cc(N2CCN(C3CCCCC3)CC2)c2noc3c2c1C(=O)c1ccccc1-3 | - | . | - | - | - | .
Cc1c(C)c(C)c(CC2(C)CSC2)c(CC2(C)CSC2)c1C | . | . | . | . | . | -[14.2 µM]
N#Cc1c(N)sc(=S)c2c1CCCCC2 | ? | ? | - | - | - | 25.1µM
IC(I)I | . | - | - | - | - | 14µM
COc1ccc(NC(=O)C2CCN(C3=NS(=O)(=O)C(c4ccc(C)c(C)c4)=C3C)CC2)c(OC)c1 | - | . | - | ? | 224µM[quencher] | .
COC(=O)C1CSc2[nH]c(=O)sc2C1c1ccc(O)c(OC)c1 (configuration not stated) | - | - | - | - | - | 20µM
CCCCCCCCCCCCCCCCCC(N)=O | . | . | . | - | - | .
Oc1ccc(NCc2ccccc2OCc2ccccc2)cc1 | ? | - | ? | 35µM | 50µM![fluorescent] | -
C/C1=C2/[N-]C(C(CC(N)=O)[C@@]2(C)CCC(=O)NCC(C)OP(=O)([O-])O[C@H]2[C@@H](O)[C@@H](n3cnc4cc(C)c(C)cc43)O[C@@H]2CO)[C@]2(C)N=C(/C(C)=C3N=C(/C=C4N=C1C(CCC(N)=O)C\4(C)C)[C@@H](CCC(N)=O)[C@]\3(C)CC(N)=O)[C@@H](CCC(N)=O)[C@]2(C)CC(N)=O.CC(=O)O.[Co] (some centres not stated) | . | . | 25.1µM | . | . | .
O=C(CSc1ccc2nnc(-c3ccccn3)n2n1)N1CCN(c2ccccc2)CC1 | - | 40µM | - | - | - | -
CCC(C(=O)N1CCN(c2cc(Cl)ccc2C)CC1)n1nc(C)c2sc3ccccc3c2c1=O (configuration not stated) | - | . | - | - | - | .
COc1cc(/C=N\NC(=O)c2ccc(-c3ccccc3)cc2)ccc1OCC(N)=O | - | . | - | . | . | .
CC(C)C[C@H](NC(=O)[C@H](Cc1c[nH]c2ccccc12)NC(=O)[C@H](CCCCN)NC(=O)CNC(=O)[C@H](CC(C)C)NC(=O)[C@H](CO)NC(=O)[C@@H](N)Cc1cnc[nH]1)C(=O)NCC(=O)N[C@@H](Cc1cnc[nH]1)C(=O)N1CCC[C@H]1C(=O)N[C@@H](CC(=O)O)C(=O)N[C@@H](CCCCN)C(=O)N[C@@H](Cc1ccccc1)C(=O)O | . | - | - | - | - | .
COC(=O)N/N=C/c1cc(N=Nc2ccccc2Cl)ccc1O | - | - | - | ? | 39.8µM[quencher] | -
O=C(O)c1cc2c(s1)-c1ccccc1CC2 | 16µM | - | - | - | - | -
COc1ccccc1N=Nc1[nH]c2ccc(C)cc2c1O | - | - | - | - | - | 3.5µM
COc1cc(/C=C2\SC(=S)N(C(C(=O)O)c3ccccc3)C2=O)ccc1O (configuration not stated) | - | 22µM | - | ? | - | -
CC(C)CCCC(C)C1CC(=O)C2=C3CCC4CC(O)CCC4(C)C3CCC21C (configuration not stated) | . | . | - | - | - | .

Source: PubChem BioAssay (National Center for Advancing Translational Sciences (NCATS))
